# This is part of a sample that, as a whole, favours compounds with a hit. Of some 83,000 tested, about 20% had one in any assay.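 Step 1: grow cells in 96-well plates. Step 2: add test compound at a single concentration. Step 3: incubate 48 h. Step 4: record percent growth.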 A number with no mark means an inactive call. The source made the active and inactive calls. The calls were made as follows: active = growth percent below 10; inactive = the rest.
# System: SW-620 colon
# Experiment: NCI-60 one-dose screen, 48 h (100 = growth as untreated, 0 = no growth, -100 = all killed)
# Conditions: 10 µM unless noted
row,SMILES,growth
1,Cc1cc(S(=O)(=O)/N=C(\N)n2nc(C)c(C)c2C)c(SCc2ccccc2)cc1Cl,75.4%
2,CS(=O)(=O)Nc1cncc(-c2ccc3ncnc(Nc4cncc(Cl)c4)c3c2)c1,107%
3,COc1ccc(CNc2c3ccccc3nc3ccccc23)cc1,25.6%
4,N#CSc1c[nH]c2cccc(/C=C/C(=O)/C=C(/C=C/c3cccc4[nH]cc(SC#N)c34)OB(F)F)c12,-35% (active)
5,CC1=NC2=Nn3c(c4cnn(-c5ccccc5)c4n/c3=N\N)NN2C(c2ccccc2)=C1,86.8%
6,COc1ccc(\C=N/N=C(N)/C(N)=N\N=C/c2ccc(OC)cc2)cc1,103%
7,NC(=O)c1cccc(-n2ccc3cc(NC(=O)c4ccc(N5CCOCC5)c(C(F)(F)F)c4)ccc32)n1,68.2%
8,COc1ccc(-c2nc3cc(C(=O)NCc4ccccc4)ccc3n2C2CCCCC2)cc1,94.9%
9,CN(C)CC(C)(C)C(=O)/C=C/c1ccccc1,-59.1% [25 µM] (active)
10,C=CCn1c(SCC(=O)Nc2ccc(C(=O)/C=C/c3ccc(Cl)cc3)cc2)nnc1-c1ccc(Br)cc1,82.5%
11,Cc1cn(-c2cc(NC(=O)c3cccc(C#Cc4cccc5[nH]nc(N)c45)c3)cc(C(F)(F)F)c2)cn1,44.1%
12,Oc1c(I)cc(I)cc1CNCCN(Cc1ccccn1)Cc1ccccn1,-42.5% (active)
13,C=CC[Se]C(=O)Cc1c(C)n(C(=O)c2ccc(Cl)cc2)c2ccc(OC)cc12,5.69% (active)
14,CCC(=C(c1ccc(OCCN2CCCCC2)cc1)c1ccc(OCCN2CCCCC2)cc1)c1ccc(Cl)cc1,-84.1% (active)
15,Cc1ccc(/C=C2\COc3ccc(O)cc3C2=O)cc1,47.9%
16,COc1cc2nc3cc([N+](=O)[O-])ccc3c(NCCNCC(C)O)c2cc1OC (stereo not drawn),-4.13% (active)
17,O=C(NNC(=O)c1ccc(NC(=O)c2ccccn2)cc1)Nc1ccc([N+](=O)[O-])cc1,104%
18,O=C(Nc1ccc(Oc2cccc(F)c2)c(Cl)c1)c1cccnc1,25.8%
19,CCCc1c(OC(=O)c2ccccc2)nc2[nH]c(=O)sc2c1C,95.3%

row,SMILES,growth
1,CCCCCN1C(=O)/C(=c2\sc3n(c2=O)C2C(NN=3)N(CC)C(=O)N2CC)c2ccccc21 (stereo not drawn),-42.1% (active)
2,CCOC(=O)c1cc(C)n(-c2ccc(C(=O)O)cc2)c1C,64.4%
3,O=C1NC(=O)C(Cc2ccc(OCc3ccc(-c4ccc(Cl)cc4Cl)cc3)cc2)S1 (stereo not drawn),67.9%
4,CC/C=C\C[C@H](O)C/C=C1/C(=O)C=C[C@@H]1C/C=C\CCCC(=O)N(C)C,-42.4% (active)
5,NC(=O)CSc1oc(-c2ccccc2)nc1S(=O)(=O)c1ccc(Br)cc1,94.4%
6,COc1cc(-c2nccc3[nH]c(-c4ccc5cc[nH]c5c4)nc23)cc(OC)c1OC,-15.6% (active)
7,Cc1nc2sc(C(=O)Nc3cccc(Br)c3)c(N)c2cc1C(O)c1ccccc1 (stereo not drawn),31%
8,CC(C)c1ccc(Cc2cnc(NC(=O)c3cc(Br)cs3)s2)cc1,28.3%
9,Cc1ccc(-c2nc([P+](c3ccccc3)(c3ccccc3)c3ccccc3)c(S(=O)(=O)c3ccc(C)cc3)o2)cc1,-70.3% (active)
10,COC(CC(F)F)c1cn(S(=O)(=O)c2ccc(C)cc2)c2ccccc12 (stereo not drawn),12.9%
11,Cc1ccc(C[P+](c2ccccc2)(c2ccccc2)c2ccccc2)cc1,10.9%
12,Cn1cc(-c2nonc2-c2cn(C)c3ccccc23)c2ccccc21,24.5%
13,CC1=C2[C@@H](CC1)[C@]1(C)O[C@@](C(C)C)(C[C@H]1OC(=O)[C@H](C)O)[C@H]2OC(=O)/C=C/c1ccccc1,95.1%
14,Cc1c(-c2ccc(O)cc2)n(Cc2ccc(OCCN3CCCCCC3)cc2)c2ccc(O)cc12,66.3%
15,CCOC(=O)C(=O)C(C(=O)OCC)c1ccccc1 (stereo not drawn),103%
16,CS(=O)(=O)c1ccc(-c2cnn3ccc(-c4cccc(S(=O)(=O)C5CC5)c4)nc23)cc1,74.2%
17,O=S(=O)(NCCNc1nccc(-c2c(-c3ccc(F)c(O)c3)nc3occn23)n1)c1ccc(Cl)cc1,112%
18,Nc1n[nH]c2cccc(C#Cc3cccc(NC(=O)c4cc(F)cc(C(F)(F)F)c4)c3)c12,62.5%
19,N#Cc1nc(-c2ccc(F)cc2)oc1S(=O)(=O)N1CCOCC1,-77.9% (active)
